We go through two compounds from ChEMBL document CHEMBL1961873, “Compounds: GSK PKIS; Assays: Nanosyn kinase panel” (2012).

Molecules are shown by their SMILES.

For orientation: inhibition means the relative decrease from the control value, in per cent.

For assay [1], the target named is Protein kinase C gamma type (Homo sapiens) (UniProt P05129). Particulars: at 1 µM.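 Also: each value is an averaged percent inhibition of the enzyme.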
Assay [2] has as its target T1, Protein kinase C iota type (Homo sapiens) (UniProt P41743).
T1 sequence (whole entry): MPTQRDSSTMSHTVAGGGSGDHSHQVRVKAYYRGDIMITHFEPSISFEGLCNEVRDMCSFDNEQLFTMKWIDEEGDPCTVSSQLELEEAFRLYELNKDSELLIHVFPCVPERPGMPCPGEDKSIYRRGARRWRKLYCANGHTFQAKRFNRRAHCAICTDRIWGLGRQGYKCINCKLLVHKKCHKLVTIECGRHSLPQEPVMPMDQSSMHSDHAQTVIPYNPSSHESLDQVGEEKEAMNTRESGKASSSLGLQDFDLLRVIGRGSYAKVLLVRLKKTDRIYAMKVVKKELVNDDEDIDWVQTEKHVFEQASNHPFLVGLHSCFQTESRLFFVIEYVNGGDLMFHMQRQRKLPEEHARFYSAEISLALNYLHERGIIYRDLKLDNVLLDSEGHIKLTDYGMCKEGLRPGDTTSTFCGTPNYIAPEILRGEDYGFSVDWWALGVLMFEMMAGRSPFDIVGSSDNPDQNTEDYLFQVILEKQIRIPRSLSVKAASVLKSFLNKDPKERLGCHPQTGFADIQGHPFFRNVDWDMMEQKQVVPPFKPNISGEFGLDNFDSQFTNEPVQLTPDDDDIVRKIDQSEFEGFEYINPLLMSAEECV
The following applies: at 0.1 µM.

Assay [3] deals with T1, Protein kinase C iota type (Homo sapiens). Particulars: at 1 µM.
The target in assay [4] is Protein kinase C theta type (Homo sapiens) (UniProt Q04759). The following applies: at 0.1 µM.
The target is the same in assay [5]. The following applies: at 1 µM.
Assay [6] concerns the target Protein kinase C beta type (Homo sapiens) (UniProt P05771). Particulars: at 0.1 µM.
The target is the same in assay [7]. Particulars: at 1 µM.
Assay [8] addresses T2, Serine/threonine-protein kinase D1 (Homo sapiens) (UniProt Q15139).
T2 sequence (whole entry): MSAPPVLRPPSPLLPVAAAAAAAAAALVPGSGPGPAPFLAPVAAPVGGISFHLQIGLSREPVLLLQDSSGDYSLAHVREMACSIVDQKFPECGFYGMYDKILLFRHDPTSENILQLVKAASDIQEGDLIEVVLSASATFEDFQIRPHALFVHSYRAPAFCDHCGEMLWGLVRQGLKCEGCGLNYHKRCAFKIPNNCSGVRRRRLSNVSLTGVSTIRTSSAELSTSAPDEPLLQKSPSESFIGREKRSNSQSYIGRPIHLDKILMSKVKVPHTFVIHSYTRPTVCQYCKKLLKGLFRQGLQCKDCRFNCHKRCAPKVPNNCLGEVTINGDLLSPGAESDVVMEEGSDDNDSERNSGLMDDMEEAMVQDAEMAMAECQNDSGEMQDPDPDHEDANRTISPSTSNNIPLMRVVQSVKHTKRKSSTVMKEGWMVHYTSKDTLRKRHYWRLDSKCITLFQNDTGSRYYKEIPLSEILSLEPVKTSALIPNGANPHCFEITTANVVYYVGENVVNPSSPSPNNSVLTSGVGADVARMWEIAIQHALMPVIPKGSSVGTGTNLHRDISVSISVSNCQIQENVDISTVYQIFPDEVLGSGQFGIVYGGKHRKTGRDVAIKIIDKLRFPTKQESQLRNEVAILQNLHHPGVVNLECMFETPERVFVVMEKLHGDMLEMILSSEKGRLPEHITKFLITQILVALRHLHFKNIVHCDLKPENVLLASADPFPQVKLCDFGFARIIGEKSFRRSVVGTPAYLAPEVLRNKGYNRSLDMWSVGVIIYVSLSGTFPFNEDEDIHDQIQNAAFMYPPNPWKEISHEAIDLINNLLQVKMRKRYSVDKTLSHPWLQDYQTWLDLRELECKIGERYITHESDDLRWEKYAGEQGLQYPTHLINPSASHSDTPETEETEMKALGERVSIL
The following applies: at 0.1 µM.

Assay [9] has as its target T2, Serine/threonine-protein kinase D1 (Homo sapiens). The following applies: at 1 µM.
Assay [10] concerns the target T3, Serine/threonine-protein kinase D2 (Homo sapiens) (UniProt Q9BZL6).
T3 sequence (whole entry): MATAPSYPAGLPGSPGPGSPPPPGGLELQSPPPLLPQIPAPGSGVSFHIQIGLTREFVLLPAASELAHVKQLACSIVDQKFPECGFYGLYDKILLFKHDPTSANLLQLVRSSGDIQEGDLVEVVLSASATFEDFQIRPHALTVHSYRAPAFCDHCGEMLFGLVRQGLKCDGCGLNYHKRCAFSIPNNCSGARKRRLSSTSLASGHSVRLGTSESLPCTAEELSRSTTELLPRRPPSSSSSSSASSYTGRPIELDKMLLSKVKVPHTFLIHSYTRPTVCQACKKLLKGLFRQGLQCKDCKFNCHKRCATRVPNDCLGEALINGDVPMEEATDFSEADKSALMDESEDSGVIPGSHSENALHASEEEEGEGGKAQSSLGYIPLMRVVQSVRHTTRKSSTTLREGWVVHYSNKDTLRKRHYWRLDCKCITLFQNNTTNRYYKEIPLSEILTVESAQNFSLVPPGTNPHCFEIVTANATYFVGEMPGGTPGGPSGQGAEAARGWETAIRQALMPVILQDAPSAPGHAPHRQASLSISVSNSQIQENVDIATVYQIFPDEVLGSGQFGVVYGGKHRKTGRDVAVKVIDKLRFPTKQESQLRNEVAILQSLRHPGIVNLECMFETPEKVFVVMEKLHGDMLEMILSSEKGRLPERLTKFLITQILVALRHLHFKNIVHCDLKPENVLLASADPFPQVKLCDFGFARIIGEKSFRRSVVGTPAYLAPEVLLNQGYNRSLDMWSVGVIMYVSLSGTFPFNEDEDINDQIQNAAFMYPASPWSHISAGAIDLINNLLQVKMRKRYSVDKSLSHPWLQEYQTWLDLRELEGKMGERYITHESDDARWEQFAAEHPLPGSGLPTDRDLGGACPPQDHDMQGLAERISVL
Particulars: at 0.1 µM.

In assay [11] the target is T3, Serine/threonine-protein kinase D2 (Homo sapiens). The following applies: at 1 µM.
The target in assay [12] is T4, Serine/threonine-protein kinase D3 (Homo sapiens) (UniProt O94806).
T4 sequence (whole entry): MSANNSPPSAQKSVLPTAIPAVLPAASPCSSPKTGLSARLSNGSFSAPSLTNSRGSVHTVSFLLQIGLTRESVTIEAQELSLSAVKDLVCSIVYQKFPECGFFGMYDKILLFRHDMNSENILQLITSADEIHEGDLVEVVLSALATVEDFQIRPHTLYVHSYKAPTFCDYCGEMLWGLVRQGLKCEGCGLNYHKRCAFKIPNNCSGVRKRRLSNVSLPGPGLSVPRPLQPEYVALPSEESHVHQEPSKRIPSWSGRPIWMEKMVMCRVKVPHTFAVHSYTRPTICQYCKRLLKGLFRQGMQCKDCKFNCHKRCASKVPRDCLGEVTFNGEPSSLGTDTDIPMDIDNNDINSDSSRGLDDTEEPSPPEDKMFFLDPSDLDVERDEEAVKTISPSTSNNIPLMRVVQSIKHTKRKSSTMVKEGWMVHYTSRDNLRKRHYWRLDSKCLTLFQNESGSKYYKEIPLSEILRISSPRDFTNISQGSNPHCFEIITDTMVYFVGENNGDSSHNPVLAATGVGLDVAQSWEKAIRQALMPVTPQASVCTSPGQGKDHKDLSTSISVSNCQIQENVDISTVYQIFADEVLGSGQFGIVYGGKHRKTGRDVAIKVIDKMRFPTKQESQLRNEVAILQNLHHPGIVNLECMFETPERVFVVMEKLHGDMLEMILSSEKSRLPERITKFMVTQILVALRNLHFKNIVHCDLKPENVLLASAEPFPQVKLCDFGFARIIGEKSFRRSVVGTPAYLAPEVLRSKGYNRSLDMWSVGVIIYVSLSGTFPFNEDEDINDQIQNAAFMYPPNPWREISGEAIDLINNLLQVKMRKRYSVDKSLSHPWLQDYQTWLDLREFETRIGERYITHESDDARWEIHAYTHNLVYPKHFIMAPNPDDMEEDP
Particulars: at 0.1 µM.

Assay [13] deals with T4, Serine/threonine-protein kinase D3 (Homo sapiens). Particulars: at 1 µM.
Assay [14] concerns the target T5, cGMP-dependent protein kinase 1 (Homo sapiens) (UniProt Q13976).
T5 sequence (whole entry): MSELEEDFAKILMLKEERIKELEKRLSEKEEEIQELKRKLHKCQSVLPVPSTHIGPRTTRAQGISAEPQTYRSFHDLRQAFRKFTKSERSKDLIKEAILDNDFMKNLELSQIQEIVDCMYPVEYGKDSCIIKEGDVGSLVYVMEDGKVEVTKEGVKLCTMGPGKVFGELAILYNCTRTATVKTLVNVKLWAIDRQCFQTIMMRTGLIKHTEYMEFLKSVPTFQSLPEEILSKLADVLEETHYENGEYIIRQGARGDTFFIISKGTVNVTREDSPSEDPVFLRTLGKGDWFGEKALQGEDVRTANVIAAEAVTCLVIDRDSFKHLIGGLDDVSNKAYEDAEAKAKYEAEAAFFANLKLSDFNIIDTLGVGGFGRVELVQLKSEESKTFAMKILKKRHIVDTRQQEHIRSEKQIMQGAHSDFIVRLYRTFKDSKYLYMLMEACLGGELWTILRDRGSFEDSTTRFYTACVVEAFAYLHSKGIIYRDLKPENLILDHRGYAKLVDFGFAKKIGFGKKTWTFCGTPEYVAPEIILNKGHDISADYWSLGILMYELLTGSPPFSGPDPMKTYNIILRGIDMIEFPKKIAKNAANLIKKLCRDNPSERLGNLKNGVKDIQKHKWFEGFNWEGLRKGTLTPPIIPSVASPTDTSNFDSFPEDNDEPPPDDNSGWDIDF
Particulars: at 0.1 µM.

Assay [15] has as its target T5, cGMP-dependent protein kinase 1 (Homo sapiens). The following applies: at 1 µM.
For assay [16], the target named is T6, cGMP-dependent protein kinase 2 (Homo sapiens) (UniProt Q13237).
T6 sequence (whole entry): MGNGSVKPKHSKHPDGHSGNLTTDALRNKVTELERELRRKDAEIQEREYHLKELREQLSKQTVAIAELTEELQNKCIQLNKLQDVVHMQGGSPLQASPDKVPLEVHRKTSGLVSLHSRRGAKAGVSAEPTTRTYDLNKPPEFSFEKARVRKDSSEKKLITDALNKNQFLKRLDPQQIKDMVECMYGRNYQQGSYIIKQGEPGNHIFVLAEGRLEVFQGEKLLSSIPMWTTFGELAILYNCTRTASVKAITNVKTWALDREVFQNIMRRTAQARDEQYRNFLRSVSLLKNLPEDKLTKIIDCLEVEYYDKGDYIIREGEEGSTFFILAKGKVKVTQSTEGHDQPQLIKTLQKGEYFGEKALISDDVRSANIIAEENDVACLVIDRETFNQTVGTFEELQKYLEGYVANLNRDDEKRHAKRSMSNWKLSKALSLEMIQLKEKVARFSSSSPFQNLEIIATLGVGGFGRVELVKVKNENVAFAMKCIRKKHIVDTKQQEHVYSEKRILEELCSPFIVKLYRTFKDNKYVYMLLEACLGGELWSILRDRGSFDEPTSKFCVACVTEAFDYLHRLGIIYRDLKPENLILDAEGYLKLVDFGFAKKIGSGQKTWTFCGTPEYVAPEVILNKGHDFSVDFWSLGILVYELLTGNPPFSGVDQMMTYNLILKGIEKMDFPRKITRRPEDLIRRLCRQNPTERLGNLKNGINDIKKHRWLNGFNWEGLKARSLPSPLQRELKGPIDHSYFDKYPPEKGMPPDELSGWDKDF
The following applies: at 0.1 µM.

Assay [17] has as its target T6, cGMP-dependent protein kinase 2 (Homo sapiens). The following applies: at 1 µM.
Assay [18] addresses T7, cAMP-dependent protein kinase catalytic subunit PRKX (Homo sapiens) (UniProt P51817).
T7 sequence (whole entry): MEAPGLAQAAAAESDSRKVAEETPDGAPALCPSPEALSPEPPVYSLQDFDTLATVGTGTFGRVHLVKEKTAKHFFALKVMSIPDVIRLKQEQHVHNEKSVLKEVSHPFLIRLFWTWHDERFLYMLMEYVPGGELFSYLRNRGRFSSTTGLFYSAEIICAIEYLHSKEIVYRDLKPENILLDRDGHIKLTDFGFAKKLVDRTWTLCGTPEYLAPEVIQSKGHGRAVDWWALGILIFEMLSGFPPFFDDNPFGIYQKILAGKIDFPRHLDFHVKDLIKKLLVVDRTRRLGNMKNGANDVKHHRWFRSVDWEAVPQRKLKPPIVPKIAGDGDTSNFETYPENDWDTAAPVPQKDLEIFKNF
Particulars: at 0.1 µM.

Assay [19] concerns the target T7, cAMP-dependent protein kinase catalytic subunit PRKX (Homo sapiens). The following applies: at 1 µM.
In assay [20] the target is Rho-associated protein kinase 1 (Homo sapiens) (UniProt Q13464). Particulars: at 0.1 µM.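 Also: values are mean percent inhibition of ROCK1.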
Chain of Rho-associated protein kinase 1 (Homo sapiens) (Q13464 2-1354 limits assumed): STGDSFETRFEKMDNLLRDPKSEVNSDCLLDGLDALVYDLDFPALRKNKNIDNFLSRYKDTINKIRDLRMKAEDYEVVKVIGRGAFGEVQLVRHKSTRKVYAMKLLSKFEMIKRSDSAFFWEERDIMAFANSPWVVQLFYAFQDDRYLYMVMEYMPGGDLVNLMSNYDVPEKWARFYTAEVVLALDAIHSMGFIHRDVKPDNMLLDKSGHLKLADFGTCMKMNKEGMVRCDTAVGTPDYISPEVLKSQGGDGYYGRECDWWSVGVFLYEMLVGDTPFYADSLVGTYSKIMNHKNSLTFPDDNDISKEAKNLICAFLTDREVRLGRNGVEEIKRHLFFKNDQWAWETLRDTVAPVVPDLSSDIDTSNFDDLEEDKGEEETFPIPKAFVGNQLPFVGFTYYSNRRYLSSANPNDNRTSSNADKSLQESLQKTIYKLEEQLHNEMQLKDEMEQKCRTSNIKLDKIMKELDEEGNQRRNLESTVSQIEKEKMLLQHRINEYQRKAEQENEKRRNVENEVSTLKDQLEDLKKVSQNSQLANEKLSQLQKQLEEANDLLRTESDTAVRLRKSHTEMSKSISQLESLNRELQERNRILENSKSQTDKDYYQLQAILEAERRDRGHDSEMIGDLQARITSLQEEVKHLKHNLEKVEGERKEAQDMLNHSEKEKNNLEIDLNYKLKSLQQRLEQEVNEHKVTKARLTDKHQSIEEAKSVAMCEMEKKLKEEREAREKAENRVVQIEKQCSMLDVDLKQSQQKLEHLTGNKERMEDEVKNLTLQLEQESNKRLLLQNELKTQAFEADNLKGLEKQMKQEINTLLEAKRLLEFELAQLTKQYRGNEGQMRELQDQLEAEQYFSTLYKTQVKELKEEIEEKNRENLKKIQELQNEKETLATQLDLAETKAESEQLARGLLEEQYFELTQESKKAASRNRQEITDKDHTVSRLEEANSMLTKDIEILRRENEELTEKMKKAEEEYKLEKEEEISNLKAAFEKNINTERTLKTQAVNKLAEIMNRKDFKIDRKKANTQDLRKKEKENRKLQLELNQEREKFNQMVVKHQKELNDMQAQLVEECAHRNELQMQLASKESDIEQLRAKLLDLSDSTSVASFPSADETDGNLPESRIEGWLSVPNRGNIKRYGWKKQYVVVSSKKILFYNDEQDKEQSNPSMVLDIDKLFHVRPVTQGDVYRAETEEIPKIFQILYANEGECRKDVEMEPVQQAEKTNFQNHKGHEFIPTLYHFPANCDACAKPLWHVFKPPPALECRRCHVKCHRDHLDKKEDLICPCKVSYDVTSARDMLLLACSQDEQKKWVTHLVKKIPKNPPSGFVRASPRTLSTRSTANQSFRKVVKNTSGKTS

Chain of Protein kinase C theta type (Homo sapiens) (Q04759 whole entry, looked up): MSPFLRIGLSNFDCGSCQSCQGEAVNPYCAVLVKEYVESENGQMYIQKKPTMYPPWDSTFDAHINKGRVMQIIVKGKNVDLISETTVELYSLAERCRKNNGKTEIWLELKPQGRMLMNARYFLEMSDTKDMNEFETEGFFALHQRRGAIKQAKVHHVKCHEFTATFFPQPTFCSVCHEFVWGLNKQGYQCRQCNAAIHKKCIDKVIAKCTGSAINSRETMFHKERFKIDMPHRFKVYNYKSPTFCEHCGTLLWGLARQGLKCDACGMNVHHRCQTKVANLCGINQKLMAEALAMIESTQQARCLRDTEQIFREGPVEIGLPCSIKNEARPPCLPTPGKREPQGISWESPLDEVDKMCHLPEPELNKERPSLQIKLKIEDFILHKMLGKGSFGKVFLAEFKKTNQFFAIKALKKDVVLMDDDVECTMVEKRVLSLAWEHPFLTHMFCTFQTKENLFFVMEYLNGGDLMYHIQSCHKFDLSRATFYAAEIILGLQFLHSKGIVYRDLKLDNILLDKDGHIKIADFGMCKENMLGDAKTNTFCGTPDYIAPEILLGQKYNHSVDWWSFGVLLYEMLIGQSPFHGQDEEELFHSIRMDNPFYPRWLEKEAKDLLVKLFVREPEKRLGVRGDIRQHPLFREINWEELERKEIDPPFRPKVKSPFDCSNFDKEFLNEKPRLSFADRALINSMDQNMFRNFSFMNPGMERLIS
Chain of Protein kinase C beta type (Homo sapiens) (P05771 2-671 limits assumed): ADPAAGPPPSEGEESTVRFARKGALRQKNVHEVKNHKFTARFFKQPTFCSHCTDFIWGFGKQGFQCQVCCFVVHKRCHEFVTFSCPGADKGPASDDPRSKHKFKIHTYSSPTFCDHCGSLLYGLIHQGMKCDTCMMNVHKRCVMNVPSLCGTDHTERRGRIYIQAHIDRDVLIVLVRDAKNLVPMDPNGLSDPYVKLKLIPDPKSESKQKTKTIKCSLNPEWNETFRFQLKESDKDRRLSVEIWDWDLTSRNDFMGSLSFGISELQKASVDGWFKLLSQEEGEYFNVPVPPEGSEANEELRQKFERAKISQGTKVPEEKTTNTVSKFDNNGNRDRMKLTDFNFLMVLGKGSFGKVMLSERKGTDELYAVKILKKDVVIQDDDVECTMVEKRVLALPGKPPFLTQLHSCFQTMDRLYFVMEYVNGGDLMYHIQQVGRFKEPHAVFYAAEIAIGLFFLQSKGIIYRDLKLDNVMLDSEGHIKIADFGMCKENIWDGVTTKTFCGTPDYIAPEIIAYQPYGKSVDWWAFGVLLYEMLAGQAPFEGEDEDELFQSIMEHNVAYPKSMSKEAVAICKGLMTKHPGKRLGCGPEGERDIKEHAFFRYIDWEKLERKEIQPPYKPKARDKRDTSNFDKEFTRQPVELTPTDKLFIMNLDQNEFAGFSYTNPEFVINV

As to `COC(=O)Nc1nc2ccc(S(=O)(=O)c3ccc(NC(=O)Nc4cc(C(F)(F)F)ccc4F)cc3)cc2[nH]1`, the inhibition in [1] was 1.8%; in assay [2] it was 0.65%; in [3], 1.49%; in assay [4], 0.7%; in assay [5], -0.17%; in assay [6], 0.33%. Moreover, the inhibition in [7] came out at 0.07%; in [8], 2.33%; in [9], 5.18%; in [10] it was 2.66%; in assay [11], 5.37%; in assay [12], 3.18%. In addition, the inhibition in assay [13] was found to be 5.1%; in assay [14] it was 2.21%; in assay [15], 3.86%; in [16], 2.34%; in assay [17] it was 2.48%; in [18], 0.54%. The inhibition in assay [19] is -0.36%; in assay [20], 0.44%.

Turning to `COc1cc2ncn(-c3cc(OCc4ccccc4C(F)(F)F)c(C(=O)N(C)C)s3)c2cc1OC`, the inhibition is 0.13% in assay [1]; -0.68% in [2]; -2.2% in assay [3]; 0.14% in [4]; -0.71% in [5]; 0.03% in [6]. In addition, the inhibition in assay [7] came out at 0.09%; in assay [8] it was 0.6%; in assay [9] it was 1.47%; in assay [10] it was 1.09%; in [11] it was 1.88%; in assay [12] it was 0.07%. Also, the inhibition in [13] is -0.01%; in [14], -0.43%; in assay [15], 0.77%; in [16], -0.41%; in assay [17], 0.43%; in assay [18] it was -0.01%. Further, the inhibition in assay [19] was -0.4%; in assay [20], -0.15%.
